The target of assay [1] is Paired box protein Pax-6 (Homo sapiens) (UniProt P26367). As to the kind of experiment: ATG_Pax6_CIS: Attagene CIS-FACTORIAL HepG2 Assay for human Paired Box 6 (PAX6) (AID 2282956). To be noted: HepG2 CIS-FACTORIAL PAX6 reporter transcription, RNA readout; actives raise or lower the signal. In outline:
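HepG2 cells transiently transfected with multiplexed cis-promoter reporter units (endogenous TF activity) were dosed for 24 h. Reporter mRNA was quantified by RT-PCR, 6-FAM labeling, HpaI digestion and capillary electrophoresis; bidirectional fitting versus DMSO baseline.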

A short description of assay [2]: ATG_PXRE_CIS: Attagene CIS-FACTORIAL HepG2 Assay for human Pregnane X Receptor Element (PXRE) (AID 2282957). To be noted: HepG2 Attagene CIS-FACTORIAL PXRE reporter, mRNA; actives raise or lower the signal. In outline: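 Cells: HepG2, transiently transfected reporter units under cis promoter control. Exposure: 24 h. Detection: reporter mRNA via RT-PCR/CE fluorescence; bidirectional fitting, DMSO-referenced.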

Assay [3] in a line: ATG_PPRE_CIS: Attagene CIS-FACTORIAL HepG2 Assay for human Peroxisome Proliferator-activated Response Element (PPRE) (AID 2282958). Particulars: HepG2 PPRE cis-element reporter, Attagene transcription factor profiling; actives raise or lower the signal. In outline: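 HepG2, transient MRTU transfection (cis promoter elements, endogenous TFs). 24 h dosing. RNA → oligo(dT) RT → PCR → 6-FAM primer extension → HpaI digest → CE. Bidirectional fit vs DMSO.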

Assay [4] can be described thus: ATG_RORE_CIS: Attagene CIS-FACTORIAL HepG2 Assay for human RAR-related Orphan Receptor Element (RORE) (AID 2282959). To be noted: HepG2 Attagene cis-factorial RORE reporter, mRNA; actives raise or lower the signal. In outline: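 Transient MRTU transfection of human HepG2 liver cells (FuGene 6); 24 h compound exposure; TriZol RNA, oligo(dT) RT, PCR, FAM labeling, HpaI cut, CE fragment analysis. DMSO = negative control/baseline.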

A short description of assay [5]: ATG_Sox_CIS: Attagene CIS-FACTORIAL HepG2 Assay for human SRY-box transcription factor (SOX) (AID 2282960). Particulars: HepG2 Attagene cis-factorial SOX reporter, mRNA; actives raise or lower the signal. In outline:
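Endogenous factor activity in human liver HepG2 cells carrying transfected cis-regulated reporter units. RNA taken 24 h post-dose, reverse-transcribed, PCR-amplified and sized by capillary electrophoresis. Gain or loss of signal fitted relative to DMSO.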

Assay [6] concerns the target Transcription factor Sp1 (Homo sapiens) (UniProt P08047). Kind of assay: ATG_Sp1_CIS: Attagene CIS-FACTORIAL HepG2 Assay for human Specificity Protein 1 (Sp1) (AID 2282961). To be noted: HepG2 Sp1 cis-reporter transcription, actives raise or lower the signal. In outline:
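Transient MRTU-transfected HepG2, 24 h compound exposure. Total RNA → oligo(dT) RT → PCR of reporter → 6-FAM primer extension → HpaI digest → CE. Endpoint fitted both directions vs DMSO.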

Assay [7] is described as follows: ATG_SREBP_CIS: Attagene CIS-FACTORIAL HepG2 Assay for human Sterol Regulatory Element Binding (SREBP) (AID 2282962). To be noted: HepG2 Attagene cis-factorial SREBP reporter, mRNA; actives raise or lower the signal. In outline:
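HepG2 cells transiently transfected with multiplexed cis-element reporter units report endogenous transcription factor activity. After 24 h of chemical exposure, reporter mRNA was quantified by RT-PCR, 6-FAM labelling, HpaI digestion and capillary electrophoresis; bidirectional fits used DMSO as baseline.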

Assay [8] can be described thus: ATG_TA_CIS: Attagene CIS-FACTORIAL HepG2 Assay for human TA Basal Promoter (AID 2282964). Particulars: HepG2 Attagene CIS-factorial TA basal promoter reporter; actives raise or lower the signal. The gist of the method:
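Background-control readout: TA basal promoter reporter mRNA, fitted in both directions relative to DMSO. Measured by RT-PCR and capillary electrophoresis 24 hours after treating HepG2 human liver cells transiently carrying multiplexed cis-regulated reporter constructs.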

Assay [9] can be described thus: ATG_TCF_b_cat_CIS: Attagene CIS-FACTORIAL HepG2 Assay for human T-Cell-Factor with beta-catenin (TCF/b-cat) (AID 2282965). To be noted: HepG2 TCF/beta-catenin cis-reporter transcription, actives raise or lower the signal. In outline:
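Endogenous transcription factor activity is captured through cis-promoter reporter constructs transiently introduced into human HepG2 liver cells. Induced reporter mRNA is measured after 24 h and fitted bidirectionally relative to DMSO.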

Assay [10] deals with Signal transducer and activator of transcription 3 (Homo sapiens) (UniProt P40763). As to the kind of experiment: ATG_STAT3_CIS: Attagene CIS-FACTORIAL HepG2 Assay for human Signal Transducer and Activator of Transcription 3 (STAT3) (AID 2282963). Particulars: HepG2, Attagene cis-factorial STAT3 reporter transcription; actives raise or lower the signal. In outline:
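Endogenous STAT3-responsive cis-element activity was read in transiently transfected HepG2 cells after 24 h treatment. Reporter transcripts were quantified via RT-PCR and capillary electrophoresis, with DMSO as negative control and bidirectional curve fitting.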

Several values for one entry are separate records, joined by “and”; a condition that tells them apart may be missing. Identical values can stand only once. More than one record can exist for a structure, and the calls need not agree. Activity calls are given as the source filed them. The calls were made as follows: active = hit-call score of the fitted dose curve at least 0.9, where 1 is the maximum; inactive = score below 0.9.

Chain of Transcription factor Sp1 (Homo sapiens) (P08047 whole entry, looked up): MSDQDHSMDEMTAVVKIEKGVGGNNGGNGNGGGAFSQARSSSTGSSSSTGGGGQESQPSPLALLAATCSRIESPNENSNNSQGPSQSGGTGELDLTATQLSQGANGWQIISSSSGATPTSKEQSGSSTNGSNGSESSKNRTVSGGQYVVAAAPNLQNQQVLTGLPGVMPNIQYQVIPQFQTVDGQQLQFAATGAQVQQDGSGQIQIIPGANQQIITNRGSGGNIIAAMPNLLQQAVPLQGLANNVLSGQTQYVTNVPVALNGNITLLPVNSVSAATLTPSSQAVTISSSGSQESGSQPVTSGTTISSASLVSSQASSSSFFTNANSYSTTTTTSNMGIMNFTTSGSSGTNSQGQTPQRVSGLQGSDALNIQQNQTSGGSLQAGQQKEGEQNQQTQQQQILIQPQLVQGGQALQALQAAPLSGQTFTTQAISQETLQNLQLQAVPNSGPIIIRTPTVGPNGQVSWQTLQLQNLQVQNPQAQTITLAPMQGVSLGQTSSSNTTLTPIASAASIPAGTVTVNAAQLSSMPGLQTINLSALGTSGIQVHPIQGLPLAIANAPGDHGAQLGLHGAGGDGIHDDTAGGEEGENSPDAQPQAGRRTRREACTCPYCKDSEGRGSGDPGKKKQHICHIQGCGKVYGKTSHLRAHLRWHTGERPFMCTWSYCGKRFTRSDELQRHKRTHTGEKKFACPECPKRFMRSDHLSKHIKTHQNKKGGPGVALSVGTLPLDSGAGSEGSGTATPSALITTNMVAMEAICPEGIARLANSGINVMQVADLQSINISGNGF
Chain of Signal transducer and activator of transcription 3 (Homo sapiens) (P40763 whole entry, looked up): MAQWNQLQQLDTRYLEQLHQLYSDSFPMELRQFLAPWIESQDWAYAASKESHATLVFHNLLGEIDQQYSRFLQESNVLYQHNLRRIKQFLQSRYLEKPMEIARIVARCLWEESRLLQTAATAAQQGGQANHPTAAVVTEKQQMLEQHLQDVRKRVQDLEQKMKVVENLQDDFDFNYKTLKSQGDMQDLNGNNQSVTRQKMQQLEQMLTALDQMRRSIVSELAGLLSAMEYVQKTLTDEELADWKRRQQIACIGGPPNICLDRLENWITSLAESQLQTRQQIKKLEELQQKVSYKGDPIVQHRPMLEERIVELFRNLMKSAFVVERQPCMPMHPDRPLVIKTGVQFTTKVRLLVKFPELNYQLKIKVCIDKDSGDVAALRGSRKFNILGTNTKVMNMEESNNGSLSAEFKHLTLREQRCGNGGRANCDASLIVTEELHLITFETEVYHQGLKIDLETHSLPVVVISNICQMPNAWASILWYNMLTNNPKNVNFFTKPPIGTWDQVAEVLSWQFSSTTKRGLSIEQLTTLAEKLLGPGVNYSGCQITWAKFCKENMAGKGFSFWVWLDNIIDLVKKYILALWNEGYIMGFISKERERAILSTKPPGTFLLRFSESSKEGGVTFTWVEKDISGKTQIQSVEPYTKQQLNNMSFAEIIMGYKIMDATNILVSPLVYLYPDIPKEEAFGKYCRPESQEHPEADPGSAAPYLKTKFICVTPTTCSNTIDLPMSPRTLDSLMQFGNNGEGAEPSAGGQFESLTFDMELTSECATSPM
Chain of Paired box protein Pax-6 (Homo sapiens) (P26367 whole entry, looked up): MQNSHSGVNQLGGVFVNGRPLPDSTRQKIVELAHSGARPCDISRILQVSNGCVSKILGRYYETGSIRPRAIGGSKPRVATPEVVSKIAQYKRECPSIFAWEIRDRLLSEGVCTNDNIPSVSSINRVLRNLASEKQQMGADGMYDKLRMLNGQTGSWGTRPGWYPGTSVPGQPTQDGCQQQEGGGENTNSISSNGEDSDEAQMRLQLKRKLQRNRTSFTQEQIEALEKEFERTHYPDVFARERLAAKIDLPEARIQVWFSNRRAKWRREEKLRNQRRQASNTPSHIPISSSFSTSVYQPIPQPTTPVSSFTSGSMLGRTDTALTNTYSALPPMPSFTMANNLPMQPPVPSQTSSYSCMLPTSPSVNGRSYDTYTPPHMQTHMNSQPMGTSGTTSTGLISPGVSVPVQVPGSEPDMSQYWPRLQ

As for `Clc1ccc(Nc2nnc(Cc3ccncc3)c3ccccc23)cc1`, the AC50 in assay [1] was 27 µM (active); in assay [2], 1.45 µM (active); in assay [4], 15.8 µM (active). Besides, the result in assay [3], in assay [5], in assay [6] and in assay [7] was inactive.
On to `CNNCc1ccc(C(=O)NC(C)C)cc1`, for which the outcome in assay [1], in assay [2], in assay [3], in assay [5], in [6] and in assay [7] was inactive. Moreover, the compound was classed as inactive in assay [8] and in assay [9]. In addition, the AC50 in assay [2] was 25.7 µM (active).
Turning to `CC(C)c1c(C(=O)Nc2ccccc2)c(-c2ccccc2)c(-c2ccc(F)cc2)n1CC[C@@H](O)C[C@@H](O)CC(=O)O`, the AC50 in [1] is 94.5 µM (active); in assay [2] it was 5.31 µM (active) and 12.2 µM (active); in assay [7], 0.156 µM (active); in [8] it was 66.4 µM (active) and 45 µM (active); in [9], 144 µM (active). Also, the compound was classed as inactive in assay [1], in assay [3], in assay [4], in [5], in assay [6] and in assay [7]. Further, the result in assay [10] and in assay [9] was inactive.
Regarding `O=S(=O)(O)c1ccccc1`, the result in assay [1], in [2], in [3], in [4], in [5] and in assay [6] was inactive. For the same compound, the outcome in assay [7], in assay [10] and in assay [8] was inactive. The figures for the AC50 in [2] and in assay [3] were 55.5 µM (active) and 57.9 µM (active), respectively.
Regarding `FC1(F)C=CC(F)(F)C1(F)F`, the outcome in assay [1], in assay [2], in [3], in assay [4], in assay [5] and in assay [6] was inactive. The compound was classed as inactive in assay [7].
In the case of `Nc1cc(Cl)c(-c2cc(Cl)c(N)cc2Cl)cc1Cl`, the result in assay [1], in assay [3], in [4], in [10] and in [8] was inactive. Moreover, the AC50 in assay [2] is 2.97 µM (active); in assay [5], 10.5 µM (active); in [6], 15.9 µM (active); in [7], 6.9 µM (active).
On to `Cc1ccc(S(=O)(=O)O)cc1`, for which the compound was classed as inactive in assay [1], in assay [2], in assay [5], in assay [6], in [7] and in assay [10]. In addition, the compound was classed as inactive in assay [8]. The AC50 in [2] was 26.3 µM (active).
In the case of `CCCCCCCCCCCC`, the call in assay [1], in assay [2], in [4], in assay [5], in [6] and in [7] was inactive. For the same compound, the compound was classed as inactive in assay [10] and in assay [9]. Moreover, the AC50 in assay [2] is 4.16 µM (active).
Regarding `COC(=O)C(F)(F)C(F)(F)C(F)(F)F`, the compound was called inactive in [1], in [2], in [3], in assay [4], in assay [5] and in assay [6]. Further, the compound was called inactive in assay [7] and in assay [10].
Turning to `COc1cccc(O)c1`, the compound was classed as inactive in assay [1], in [2], in [3], in assay [4], in assay [5] and in [6]. Also, the call in [7], in [10] and in assay [8] was inactive.
In the case of `CCO[Si](CCC1CCC2OC2C1)(OCC)OCC` (configuration not stated), the compound was called inactive in [1], in [2], in assay [3], in assay [4], in assay [5] and in assay [6]. Besides, the compound was called inactive in [7], in assay [10] and in assay [8].
Take `CCC(=O)C=Cc1ccc(OC)cc1`: the compound was classed as inactive in [1], in assay [3], in assay [4], in [6], in assay [7] and in [10]. In addition, the results for the AC50 in assay [2] and in assay [5] were 26.9 µM (active) and 70.4 µM (active), respectively.

These data come from PubChem BioAssay (EPA / NIEHS).
